Screens deposited in PubChem by National Center for Advancing Translational Sciences (NCATS).
D3 antag – qHTS of D3 Dopamine Receptor Antagonist: qHTS; D(3) dopamine receptor (Homo sapiens), P35462; D3R cells, DiscoveRx beta-arrestin luminescence, antagonist mode; hits give low values; 360,000 tested, 2.5% active; AID 652054, 2013; max response, negative = inhibition, %; in the data active = max response below about -50%; inconclusive = no clear call, values can overlap the other calls
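Cells expressing the human receptor were seeded at 1500 cells/well, incubated overnight at 37 degrees C in 5% CO2, then exposed to library compounds with dopamine controls for 90 minutes at 37 degrees C before luminescent detection.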
DRD3 agonist – qHTS of D3 Dopamine Receptor Agonist: qHTS | D(3) dopamine receptor (Homo sapiens), P35462 | D3R DiscoveRx beta-arrestin cells, luminescence, 90 min | max activation, % | 410,000 tested, 0.58% active; in the data active = max activation above about 30%
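Agonist-mode cell screen: cells plated at 1500/well and incubated overnight at 37 °C, then exposed to library compounds for 90 min at 37 °C. Detection reagent was added for 30–60 min at room temperature, and luminescence was read.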
D1 agonist – Allosteric Agonists of the Human D1 Dopamine Receptor: qHTS. 360,000 tested, 1% active. activation, % at 2 µM. HEK293 T-REx D1 cells, calcium flux, agonist mode; in the data active = activation above about 30%
Target sequence (P21728 whole entry, looked up): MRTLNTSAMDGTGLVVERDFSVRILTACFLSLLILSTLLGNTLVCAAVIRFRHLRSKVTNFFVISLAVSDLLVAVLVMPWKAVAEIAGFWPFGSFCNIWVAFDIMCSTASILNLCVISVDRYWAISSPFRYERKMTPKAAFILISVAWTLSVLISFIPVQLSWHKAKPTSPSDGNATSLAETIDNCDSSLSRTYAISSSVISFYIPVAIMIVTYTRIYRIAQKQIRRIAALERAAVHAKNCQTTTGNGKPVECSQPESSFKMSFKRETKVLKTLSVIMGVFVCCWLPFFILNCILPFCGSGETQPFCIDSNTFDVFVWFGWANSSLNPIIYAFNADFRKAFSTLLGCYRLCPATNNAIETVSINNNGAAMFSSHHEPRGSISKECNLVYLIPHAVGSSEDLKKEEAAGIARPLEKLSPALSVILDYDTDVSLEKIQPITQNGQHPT
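Inducible HEK293 T-REx D1 cells, force-coupled to calcium signalling, were plated at 4000 cells/well with tetracycline and held overnight at 30 C. After no-wash calcium dye loading, compound-evoked calcium rise over 180 s flagged agonists.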
D1 PAM – Potentiators of Human D1 Dopamine Receptor: qHTS. D(1A) dopamine receptor (Homo sapiens), P21728. 360,000 tested, 0.036% active. AID 504651, 2011. potentiation, % at 10 µM. HEK293 TREx D1 cells, calcium flux, dopamine EC20 potentiation; in the data active = potentiation above about 30%
D1 antagonist – Antagonist of Human D 1 Dopamine Receptor: qHTS. 360,000 tested, 3.2% active. HEK293 TREx D1 cells, calcium flux, dopamine EC80; hits give low values. activity change, negative = inhibition, % at 10 µM. D(1A) dopamine receptor (Homo sapiens), P21728; in the data active = activity change below about -30%
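Tetracycline-induced HEK293 T-REx cells with force-coupled D1 receptor were loaded with a no-wash calcium dye. Compound was added after a 10 s baseline and read kinetically for 180 s; EC80 dopamine was then added and calcium flux followed another 180 s.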
Large screens that a line does not name were inactive; ! = not active in a repeat. This is a sample that favours compounds with a hit; in the whole collection about 6% have one here.

c1ccc(-c2csc(CN3CCCCC3)n2)cc1	D3 antag -50 (no result: D1 agonist, D1 PAM, D1 antagonist)
Cc1ccc([N+](=O)[O-])c(OCCN2CCNCC2)c1	D3 antag -62
COc1cccc(C(=O)Nc2nc3nc(C)c(C)c(=O)n3[nH]2)c1	none (no result: D3 antag)
Cc1cccc(NC(=O)CSc2nc3c([nH]c4ccccc43)c(=O)n2-c2ccc(F)cc2)c1C	D1 antagonist -33 (no result: D3 antag)
CCn1ncc([N+](=O)[O-])c1C(=O)Nc1c(C)nn(Cc2ccc(F)cc2)c1C	D1 antagonist -40
CC1(C)S[C@@H]2[C@H](NC(=O)C(c3ccccc3)S(=O)(=O)O)C(=O)N2[C@H]1C(=O)O (some centres not stated)	none (no result: D3 antag, D1 agonist, D1 PAM, D1 antagonist)
COc1cc(C)c(C(C)C)cc1S(=O)(=O)N1CCN(C)CC1	D1 antagonist -45.7
N#Cc1c(NC(=O)c2ccc([N+](=O)[O-])o2)sc2c1CCC2	D3 antag -63
CCOCCCNC(=O)c1ccc(Cn2c(=S)[nH]c3c([nH]c4ccc(OC)cc43)c2=O)cc1	none
Cc1ccc(NC(=O)c2ncn(CCCN(C)CCc3ccccn3)n2)cc1C	none (no result: D1 agonist, D1 PAM, D1 antagonist)
Cc1ccsc1C1C(C#N)=C(N)N(N(C)C)C2=C1C(=O)CCC2 (configuration not stated)	D1 antagonist -35
O=C(NCc1ccc(F)cc1)N1[C@H]2CC[C@@H]1C=C(c1ccc(F)cc1OCc1ccccc1)C2	none (no result: D1 agonist, D1 PAM, D1 antagonist)
O=C(c1ccccc1)C1CCN(C(=O)c2ccc(Cl)cc2)CC1	none
CC1(Oc2cccnc2Cl)CCN(Cc2ccc(OC(F)(F)F)cc2)C1 (configuration not stated)	none (no result: D1 agonist, D1 PAM, D1 antagonist)
CNC(=S)N/N=C1\C(=O)c2cccc3cccc1c23	D3 antag -55, D1 antagonist -46
CCCOc1ccc(CNC(=O)c2oc3ccc4c(c3c2C)C(=O)CC(C)(CC)O4)cc1 (configuration not stated)	none (no result: D3 antag)
Cc1nn(C)c2c1c(C(F)(F)F)cc(=O)n2Cc1cccc(Br)c1	none (no result: D3 antag)
CCOc1cccc(NC(=O)C2CC(=O)N(C)C(=Nc3ccccc3)S2)c1 (configuration not stated)	none
COC(=O)[C@@]12C[C@@H](CC(=O)N3CCCCC3)C(=O)N(Cc3ccccc3)C1=CCC(C)(C)C2	none (no result: D1 agonist, D1 PAM, D1 antagonist)
CN(CCOc1ccccc1)CC(O)COCc1ccccc1F (configuration not stated)	D3 antag inconclusive
CCO[C@H]1OC(C(=O)N2CCOCC2)=C[C@@H](C2CC2)[C@@H]1CCCO	D3 antag -55.1
COc1ccccc1N1CCN(S(=O)(=O)c2c(C)sc3ncn(CC(=O)Nc4ccc(C(F)(F)F)cc4)c(=O)c23)CC1	none (no result: D3 antag)
Nc1nc(CN2CCN(c3cccc(Cl)c3)CC2)nc(N2CCCc3ccccc32)n1	D3 antag -77
Cc1nn(C)cc1NC(=O)Cn1nc(C(F)(F)F)cc1C1CC1	D1 antagonist -66.7
Cc1nc(N2CCCC2)c2c(C(=O)N3CCN(c4cccc(Cl)c4)CC3)c(C)oc2n1	none (no result: D3 antag)
O=C1c2ccccc2-c2onc3c(Br)cc(NC4CCCCC4)c1c23	D1 agonist 39 (no result: D3 antag)
CC(=O)N[C@@H]([C@@H](O)[C@H](O)[C@H](O)CO)[C@@H](O)CC(=O)C(=O)O	none (no result: D3 antag, D1 agonist, D1 PAM, D1 antagonist)
CC(C)(C)CC(C)(C)c1ccc(O)c(CN2CCN(CCC#N)CC2)c1	none
O=c1c2cc(NC(=S)N3CCC(N4CCCCC4)CC3)ccc2nc2n1CCCCC2	D1 antagonist -38
O=C(CCC(=O)N1CCN(c2ccc(F)cc2)CC1)c1ccccc1	none
C/C(=N\NC(=O)c1cccc(N/N=C(\C)c2ccc([N+](=O)[O-])cc2)c1)c1ccc([N+](=O)[O-])cc1	D1 antagonist -38
OCCCc1ccccc1	none (no result: D3 antag, D1 agonist, D1 PAM, D1 antagonist)
CC(C)c1ccc(Nc2c(-c3ccccc3O)nc3cnccn23)cc1	DRD3 agonist 38 (no result: D3 antag)
O=S(=O)(c1ccc(F)cc1)N1CCN(c2nc(-c3cccs3)nc3cc(Cl)ccc23)CC1	none (no result: D3 antag, DRD3 agonist)
O=c1c2ccccc2nc(/C=C/c2ccc(O)cc2)n1CCc1ccccc1	D1 antagonist -41
Cc1ccc(S(=O)(=O)N2CCC(=O)N2)cc1	D1 antagonist -67.8
CCC1(c2ccccc2)NC(=O)N(CC(=O)N(CC(=O)Nc2ccccc2C(F)(F)F)Cc2ccco2)C1=O (configuration not stated)	D1 agonist 43.7
Cc1nn(Cc2n[nH]c(=S)n2Cc2ccccc2)c(C)c1Cl	D3 antag -87.3
COc1cccc(OC)c1C(=O)Nc1ccc(S(=O)(=O)Nc2nccc(C)n2)cc1	none (no result: D3 antag)
CC1(C)CC(=O)C2=C(C1)OC(N)=C(C#N)C2c1cccc(OC(=O)c2ccco2)c1 (configuration not stated)	D3 antag -90
CCc1ccc(CNCc2ccc(OCC(O)CN(C)Cc3ccccc3)cc2)nc1 (configuration not stated)	D3 antag -53.8
CCc1nn(CC(=O)NC(C)c2ccccc2)c(=O)c2cc3sccc3n12 (configuration not stated)	none (no result: D3 antag)
CC(=O)OCC1O[C@@H](O[C@@H]2C[C@H]3C(C)(C)[C@H](OC(C)=O)CC[C@]3(C)[C@H]3CC[C@]45C[C@]4(CC[C@H]5[C@@H](C)C[C@@H](O)[C@H](O)C(C)(C)O)[C@@]32C)[C@H](O)[C@@H](O)[C@@H]1O (some centres not stated)	D1 agonist 334 (no result: D3 antag, DRD3 agonist)
CN1C(=O)c2ccccc2Sc2ccc(NC(=O)N3CCN(c4ccccc4F)CC3)cc21	none (no result: D3 antag)
COc1ccc(-c2noc(CSc3nnc(-c4ccccc4)n3C)n2)cc1	none
CN(Cc1ccccc1)C(=O)Nc1c(Cl)cccc1Cl	D3 antag -51 (no result: D1 agonist, D1 PAM, D1 antagonist)
CCOc1ccc(NC(=O)c2cc(S(=O)(=O)N3CCc4ccccc43)ccc2F)cc1	none (no result: D3 antag)
C/C(=N\NC(=O)C1COc2ccccc2O1)c1cc2ccccc2o1 (configuration not stated)	D3 antag inconclusive
COc1cc(/C=C/C(=O)OCC(=O)c2ccc3c(c2)NC(=O)CO3)ccc1OC(F)F	none (no result: D1 PAM)
NS(=O)(=O)c1ccc(NC(=O)/C=C/c2ccc(S(=O)(=O)NCc3ccco3)cc2)cc1	D1 antagonist -43.1
CCCCOc1ccc(S(=O)(=O)NNC(=O)C2Cc3c(ccc4ccccc34)O2)cc1 (configuration not stated)	none
CCOc1ccc(N2CC(C(=O)Nc3ccccc3N3CCOCC3)CC2=O)cc1 (configuration not stated)	D1 antagonist -30.4
Cc1c(C(=O)N2CCN(c3ccc([N+](=O)[O-])cc3)CC2)sc2ncn(CC(=O)N3CCOCC3)c(=O)c12	D1 agonist 54 (no result: D1 PAM)
CN1CCN2c3ncccc3Cc3ccccc3[C@@H]2C1	D1 antagonist -32
CCc1ccc(-c2cc(C)no2)cc1S(=O)(=O)NCCc1ccc(OC)c(OC)c1	D1 antagonist -36
O=C(C1CCC(=O)N(C2CC2)C1)N1CCC(Oc2cccc(F)c2)CC1 (configuration not stated)	D1 antagonist -37
CCOC(=O)CCc1c(C)nc2cc(-c3cc(OC)cc(OC)c3)[nH]n2c1=O	none (no result: D3 antag)
COc1ccc(C(=O)c2c(N)c(C(=O)Nc3ccccc3Cl)c3ccccn23)cc1	none (no result: D3 antag)
OCC(S)CS (configuration not stated)	none (no result: D3 antag, D1 agonist, D1 PAM, D1 antagonist)
COc1ccc(NC(=O)CC(=O)Nc2ccc(OC)cc2OC)c(OC)c1	D1 antagonist -89
Cc1ccc(C)c(NC(=O)c2nnn(Cc3ccccc3)c2N)c1	none
COc1ccc(C)cc1NC(=O)CN(C)S(=O)(=O)c1ccc2c(c1)c(=O)n(C)c(=O)n2C	D1 antagonist -30.2!
CCOc1cc(C(=O)OCC(=O)c2c(N)n(C)c(=O)n(C)c2=O)cc(OCC)c1OCC	DRD3 agonist 33
O=C(CSc1ncn[nH]1)Nc1ccccc1C(=O)O	none
